# Screening data: PubChem BioAssay, several laboratories
# In the library only some 2.5% were active in any assay of this set; here they are far more common.
# 14-3-3 Bad inh = disrupts binding of bovine 14-3-3 zeta to phospho-Bad peptide; TR-FRET 14-3-3zeta/Dy647-pBad peptide displacement, 1 h; inhibition, % at 21.7 µM; hit rate 0.71% among 220,000; AID 781;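 active = inhibition above about 70%, limit read from the data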;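 note: 0% = full 14-3-3 plus peptide FRET controls and 100% = background without 14-3-3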
# Target sequence (P63103 whole entry, looked up): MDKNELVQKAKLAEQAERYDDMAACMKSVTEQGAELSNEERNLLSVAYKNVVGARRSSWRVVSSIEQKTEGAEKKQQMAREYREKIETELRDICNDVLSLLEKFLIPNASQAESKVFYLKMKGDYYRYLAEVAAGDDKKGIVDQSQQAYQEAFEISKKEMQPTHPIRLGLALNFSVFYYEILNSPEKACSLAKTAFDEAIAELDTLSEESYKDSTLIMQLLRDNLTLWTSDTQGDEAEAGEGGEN
# MCL1 BIM primary = inhibitors of human MCL1 binding to BIM-BH3 peptide; Q07820; GST-MCL1 / FITC-Bim-BH3 fluorescence polarization; inhibition, % at 10.9 µM; hit rate 0.68% among 320,000;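 active = inhibition above the mean inhibition of all tested compounds plus 3 SD, set per campaign, cut at about 40% in these data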;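 note: 0% = DMSO wells and 100% = unlabeled Bim-BH3 peptide control; higher means more loss of mP so more displacement of Bim peptide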
# Target sequence (Q07820 whole entry, looked up): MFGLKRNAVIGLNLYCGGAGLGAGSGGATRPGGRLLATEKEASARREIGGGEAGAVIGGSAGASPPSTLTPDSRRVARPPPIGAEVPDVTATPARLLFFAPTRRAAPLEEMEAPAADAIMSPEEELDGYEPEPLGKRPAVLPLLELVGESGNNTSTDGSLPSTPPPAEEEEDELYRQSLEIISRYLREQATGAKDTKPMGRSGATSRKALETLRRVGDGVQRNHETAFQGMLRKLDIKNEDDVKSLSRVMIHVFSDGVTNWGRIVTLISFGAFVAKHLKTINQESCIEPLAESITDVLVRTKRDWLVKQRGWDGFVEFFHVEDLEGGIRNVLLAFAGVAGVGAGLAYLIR
# Bim-Mcl-1 = human Bim-Mcl-1 interaction inhibition | Q07820 | Bead-based flow cytometry, Bim peptide-Mcl-1 binding | inhibition, % at 10 µM | hit rate 0.1% among 190,000; in the data active = inhibition above about 40%;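 note: 0% = no compound tracer wells and 100% = peptide blocker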
# Mcl1 Noxa PPI = disrupts binding of human Mcl-1 to Noxa peptide | Q07820 | TR-FRET Mcl-1/Noxa peptide binding, 2 h | inhibition, % at 21.7 µM | hit rate 1.5% among 220,000 | AID 1022;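 active = compounds that cut the protein-peptide binding signal by more than 50% relative to plate controls in a single-dose test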;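 note: His-tagged Mcl-1 with rhodamine Noxa BH3 peptide and terbium anti-His antibody; 0% = Mcl-1 plus Noxa peptide wells and 100% = peptide-only wells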
# Mcl1-Bid inh = disrupts binding of human Mcl-1 to Bid peptide. hit rate 0.97% among 220,000. TR-FRET Mcl-1/Bid-Dy647 peptide binding, 1536-well. inhibition, % at 21.7 µM. Q07820;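 active = compounds that cut the binding signal by more than half at the single screening dose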;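 note: His-tagged Mcl-1 with europium anti-His antibody binding Bid BH3 peptide; 0% = Mcl-1 plus peptide wells and 100% = peptide-only wells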
# Active calls of the source: *; · = not tested or not shown.
SMILES,14-3-3 Bad inh,MCL1 BIM primary,Bim-Mcl-1,Mcl1 Noxa PPI,Mcl1-Bid inh
COC(=O)C(C)Oc1cc(C)cc2oc(=O)c3c(c12)CCC3 (stereo not given),6,3,-2,0,7
COC(=O)C1C2c3ccccc3OC1(C)N=c1s/c(=C/c3cnn(C)c3C)c(=O)n12 (stereo not given),-2,-3,64*,9,-8
Cc1ccc(N2C(=O)NC(=O)/C(=C\c3ccc([N+](=O)[O-])o3)C2=O)cc1,47,38,0,70*,17
CC(C(=O)c1ccc(Cl)cc1Cl)n1cncn1 (stereo not given),·,4,·,·,·
O=c1c2ccccc2nc(-c2ccco2)n1-c1cccnc1,9,3,-6,97*,-20
C=C(CO)CC1CC(O)[C@]2(C)OC3CC4OC5C[C@]6(C)O[C@]7(C)CCC8OC9C[C@]%10(C)OC%11C(C)=CC(=O)OC%11CC%10OC9C[C@@H](C)C8OC7CC6O[C@]5(C)C/C=C\C4OC3CC2O1 (stereo not given in full),4,5,-1,17,7
Cc1ccc(OCC(=O)N2CCN(CC3CC4C=CC3C4)CC2)cc1 (stereo not given),14,4,-4,-4,41
COc1ccc(/C=C2/C(=O)NC(=S)N(C3CC3)C2=O)cc1CN1C(=O)c2ccccc2C1=O,22,36,6,95*,46
COc1ccc(CC(=O)N2CCN(C)CC2)cc1,9,11,-2,4,-15
CC(C)C[C@H]1C(=O)N2CCCC2[C@]2(O)O[C@](NC(=O)[C@@H]3C=C4c5cccc6[nH]cc(c56)CC4N(C)C3)(C(C)C)C(=O)N12 (stereo not given in full),-1,194*,1,17,-6
COC(=O)C1=Nc2ccccc2/C1=C\c1c(O)n(-c2ccc(Br)cc2)c(=O)[nH]c1=O,25,-19,0,77*,-31
CN(C)C(Cc1ccccc1)C(=O)c1cccs1 (stereo not given),0,·,48*,18,-25
O=C1C=Cc2ccccc2C1=O,32,16,1,73*,7
Cc1ccc(N2C(=O)NC(=O)/C(=C\c3ccc(N4CCOCC4)cc3)C2=O)cc1,3,2,-1,16,-50
CCCC(=O)NC(Oc1ccccc1Cl)C(Cl)(Cl)Cl (stereo not given),77*,3,20,-3,3
COc1cc2c(C(=O)N3CCN(C)CC3)c(C)n(C)c2cc1Br,2,42*,-7,6,-2
Clc1ccccc1CN1CCN(c2ccccc2)CC1,83*,-1,-4,23,6
COC(=O)c1c(C)[nH]c(C(=O)C(Cc2ccccc2)N(C)C)c1C (stereo not given),-5,2,-2,-1,-45
COc1ccc(CN2C(=O)NC(=O)/C(=C/c3ccc([N+](=O)[O-])s3)C2=O)cc1,8,26,·,65*,5
Cc1ccc(N2CCN(CCc3ccccc3)CC2)cc1,83*,0,0,16,-4
COc1ccc(Br)cc1CN1CCN(C(=O)Cc2ccccc2)CC1,86*,9,-1,22,30
CCCc1nnc(NC(=O)CCC(=O)N2CCC3(CC2)OCCO3)s1,-4,44*,·,-11,-3
O=C1NC(=O)N(c2ccccc2)C(=O)/C1=C\c1ccc2c3c(cccc13)CC2,37,8,-4,81*,12
CSc1ccc(C(c2c(O)c3ccccc3oc2=O)c2c(C)n(C)n(-c3ccccc3)c2=O)cc1 (stereo not given),-21,0,0,3,-25
c1ccc(-c2ccc(-c3n(-c4ccccn4)c4ccccc4[n+]3-c3ccccn3)cc2)cc1,12,·,-1,87*,16
SMILES,14-3-3 Bad inh,MCL1 BIM primary,Bim-Mcl-1,Mcl1 Noxa PPI,Mcl1-Bid inh
COc1cc2c(C(=O)O)c(C)n(C)c2cc1Br,-11,-2,3,-7,-25
O=c1cccc2n1CC1CC2CN(Cc2cccc(Cl)c2Cl)C1 (stereo not given),-2,4,0,23,13
COC(=O)C1=C(c2ccc(F)cc2F)C[C@@H]2CC[C@H]1N2C(=O)NCCNC(C)=O,·,3,·,·,·
Cc1cc(/C=C2\C(=O)NC(=O)N(c3ccc(Br)cc3)C2=O)c(C)n1-c1cc(C(=O)O)cc(C(=O)O)c1,·,18,·,·,·
COC(=O)C1=C(c2ccc(-c3ccccc3)c(F)c2)C[C@@H]2CC[C@H]1N2C(=O)NCCNC(C)=O,·,5,·,·,·
CSc1ccc(C(=O)C2CCCN(CCCn3cccn3)C2)cc1 (stereo not given),30,6,0,31,65*
CCOC(=O)C(NC(=O)CC)(Nc1ccc(C(O)(C(=O)OCC)C(F)(F)F)cc1C)C(F)(F)F (stereo not given),-1,10,-2,17,-42
Cc1ccc(/C=C2\C(=O)NC(=S)N(c3ccccc3F)C2=O)s1,16,26,0,93*,19
O=C1Nc2ccc(Br)cc2C(c2ccccc2Cl)=NC1O (stereo not given),-1,1,3,4,-10
Cc1ccc(/C=C2\C(=O)NC(=S)N(c3ccc(F)cc3)C2=O)s1,-12,21,0,29,-24
COc1ccc(OCC(=O)N2CCN(C(C)C)CC2)cc1,64,3,-1,6,53*
COc1ccc(OC)c(-n2c(O)c(/C=C3\C(C)=Nc4ccccc43)c(=O)[nH]c2=O)c1,-7,-19,·,1,-73
CN(C)c1ccc(NC(=O)CN2C(=O)CN=C(c3ccccc3)c3cc(Cl)ccc32)cc1,-21,-5,-3,78*,2
COC(=O)C1=C(c2ccc(F)cc2OCc2ccccc2)C[C@@H]2CC[C@H]1N2C(=O)N1CCCC1,·,8,·,·,·
O=C(c1ccncc1)C12CN3CN(CN(C3)C1)C2,85*,9,1,-20,0
CCOc1cc(CNCCc2c[nH]c3ccccc23)cc(Cl)c1OCC,-13,9,-4,4,-77
CC(C)n1cc(C(=O)N(CC(=O)NC2CCCC2)Cc2ccccc2)cn1,-2,-3,-5,-13,-2
COc1ccc(/C=C2/C(=O)NC(=O)N(c3ccccc3)C2=O)cc1CN1C(=O)c2ccccc2C1=O,-4,-11,·,-12,-149
CNC(=O)Oc1ccc2ncccc2c1,7,3,-1,15,-7
Cc1ccc2c(c1)C1CN(C)CCC1N2C(=O)Nc1cccc(Cl)c1 (stereo not given),3,-4,37,99*,3
CC(C)(C)C(O)C(Oc1ccc(Cl)cc1)n1cncn1 (stereo not given),0,8,-2,2,76*
CCCC(=O)NC(Oc1ccc(Cl)cc1Cl)C(Cl)(Cl)Cl (stereo not given),88*,4,0,15,-2
Cc1ccc(S(=O)(=O)N2CN3CCN(C3)C2)cc1,-4,5,-4,11,79*
CSc1nnc(C2CCNCC2)n1C,87*,3,0,25,4
COC(=O)C1=Nc2ccccc2/C1=C\c1c(O)n(-c2ccc(OC)cc2)c(=O)[nH]c1=O,27,-6,1,53*,-27
COc1ccc(CC(=O)N2CCN(C)CC2)cc1OC,73*,-1,-1,-3,-9
COc1ccc(OCC(=O)Nc2ccc(Cl)cc2C(=O)c2ccccc2)cc1,6,4,-2,-5,-11
COc1ccc(OCC(=O)N2CCN(Cc3ccc(SC)cc3)CC2)cc1,-7,-4,-2,17,-1
